Assay [1] has as its target mouse Peroxisome Proliferator-activated Receptor gamma (PPARg), Pparg (gene 19016) (UniProt P37238). The assay is described as follows: ATG_mPPARg_XSP2: Attagene TRANS-FACTORIAL Multi-Species (XSP2) HepG2 Assay for mouse Peroxisome Proliferator-activated Receptor gamma (PPARg) (AID 2283830).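 Further: hits are gains in reporter mRNA above DMSO so AC50 marks activation.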 The gist of the method: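 HepG2 cells transiently transfected with GAL4-UAS reporter units for chimeric NR-Gal4 proteins including mouse PPARg, exposed 24 h; medium contained 3 nM 6-alpha-fluorotestosterone and 1.5 nM norgestrel. Reporter mRNA quantified by RT-PCR, HpaI digestion and capillary electrophoresis, vs DMSO.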

Assay [2] addresses Nuclear receptor subfamily 1 group I member 2 (Mus musculus) (UniProt O54915). The assay is described as follows: ATG_mPXR_XSP2: Attagene TRANS-FACTORIAL Multi-Species (XSP1) HepG2 Assay for mouse Pregnane X Receptor (PXR) (AID 2283831). How it is done: (§1) ATG_XSP2_multi-species_TRANS is a cell-based, multiplexed assay created by modifying the existing Attagene TRANS-FACTORIAL system to include a panel of nuclear receptors from some or all the following species: human (Homo sapiens), mouse (Mus musculus), frog (Xenopus laevis), zebrafish (Danio rerio), chicken (Gallus gallus), and turtle (Chrysemys picta). The ECOTOX-FACTORIAL format uses HepG2, a human liver cell line, with measurements taken at 24 hours after chemical dosing in a 24-well plate. Xsp2 included 3 nM 6-alpha-fluorotestosterone and 1.5 nM norgestrel to stimulate the androgen receptor.ATG_mPXR_XSP2 is one of 29 assay components measured or calculated from the ATG_XSP2_multi-species_TRANS assay. It is designed to make measurements of mRNA induction, a form of inducible reporter, as detected with fluorescence intensity signals by Reverse transcription polymerase chain reaction (RT-PCR) and Capillary electrophoresis technology.The assay endpoint ATG_mPXR_XSP2 was analyzed in the positive analysis fitting direction relative to DMSO as the negative control and baseline of activity. […] Furthermore, this assay endpoint can be referred to as a primary readout, because this assay has produced multiple assay endpoints where this one serves a reporter gene function. […]
(§2) Human liver HepG2 cells are transiently transfected with multiple reporter transcription units (MRTUs) in 6-well plates using FuGene 6 reagent (Roche; 3 ml FuGene/1 mg DNA). […] A major difference between the CIS and TRANS system is that in CIS activities of endogenous TFs are measured, whereas the TRANS assay evaluates changes in activities of exogenous, chimeric NR-Gal4 proteins. […] The fragments were purified using Qiaquick PCR columns (Qiagen), analyzed on an ABI 3130xL genetic analyzer (Applied Biosystems) with peak positions identified by using a set of X-rhodamine (ROX)-labeled MapMarker1000 molecular weight standards (BioVentures). […]

The target of assay [3] is zebrafish Thyroid Hormone Receptor alpha (TRa), thraa (gene 30670) (UniProt Q98867). The assay is described as follows: ATG_zfTRa_XSP2: Attagene TRANS-FACTORIAL Multi-Species (XSP1) HepG2 Assay for zebrafish Thyroid Hormone Receptor alpha (TRa) (AID 2283832).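 Further: actives raise zebrafish TRa-Gal4 reporter transcript above DMSO baseline.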 The method, then: as §1, with “receptor.ATG_zfTRa_XSP2” for “receptor.ATG_mPXR_XSP2”, “ATG_zfTRa_XSP2” for “ATG_mPXR_XSP2”
as §2

Assay [4] concerns turtle Thyroid Hormone Receptor, alpha (TRa), gene 101949057. The assay is described as follows: ATG_trTRa_XSP2: Attagene TRANS-FACTORIAL Multi-Species (XSP1) HepG2 Assay for turtle Thyroid Hormone Receptor, alpha (TRa) (AID 2283834).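 Further: hits raise reporter mRNA over the DMSO baseline so AC50 marks activators.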 In short, it runs like this:
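Multiplexed TRANS reporter assay; HepG2 carrying NR-Gal4 constructs treated 24 h. mRNA of the GAL4-UAS reporter quantified via labelled RT-PCR fragments on a genetic analyzer, vs DMSO negative control.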

A short description of assay [5]: ATG_M_61_XSP2: Attagene TRANS-FACTORIAL Multi-Species (XSP2) HepG2 Assay for M61 Transcription Factor (Internal Marker) (AID 2283835; active means hit-call score of the fitted dose curve at least 0.9, where 1 is the maximum; inactive means score below 0.9;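 further: reporter mRNA of an internal background marker read by RT-PCR and capillary electrophoresis; active means a rise in signal above the DMSO baseline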). In short, it runs like this:
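First, HepG2 cells are transfected with reporter units under GAL4-UAS control. Next, chemicals are applied for 24 h. Then total RNA is reverse-transcribed, amplified, fluorescently labelled and sized by capillary electrophoresis, with gain of signal scored against DMSO.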

For assay [6], the target named is zebrafish Thyroid Hormone Receptor beta (TRb), thrb (gene 30607) (UniProt Q9PVE4). In words: ATG_zfTRb_XSP2: Attagene TRANS-FACTORIAL Multi-Species (XSP1) HepG2 Assay for zebrafish Thyroid Hormone Receptor beta (TRb) (AID 2283836). In short, it runs like this: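 Human liver HepG2, transient MRTU transfection (NR-Gal4 chimeras, GAL4-UAS reporters); 24 h compound exposure; total RNA → oligo(dT) RT → PCR → 6-FAM label → HpaI cut → CE fluorescence. DMSO = negative control/baseline.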

Assay [7] can be described thus: ATG_XTT_Cytotoxicity_XSP2: Cytotoxicity Assessment in the Attagene TRANS-FACTORIAL Multi-Species (XSP2) HepG2 Assay (AID 2283837). How it is done:
ATG_XSP2_XTT_Cytotoxicity_multi-species is a cell-based, single-readout assay that uses HepG2, a human liver cell line, with measurements taken at 24 hours after chemical dosing in a 24-well plate.ATG_XTT_Cytotoxicity_XSP2 is an assay component measured from the ATG_XSP2_XTT_Cytotoxicity_multi-species assay. It is designed to make measurements of cell number, a form of viability reporter, as detected with fluorescence intensity signals by XTT cytotoxicity assay technology.Data from the assay component ATG_XTT_Cytotoxicity_XSP2 was analyzed into 1 assay endpoint. This assay endpoint, ATG_XTT_Cytotoxicity_XSP2, was analyzed in the positive analysis fitting direction relative to DMSO as the negative control and baseline of activity. Using a type of viability reporter, loss-of-signal activity can be used to understand changes in the viability. Furthermore, this assay endpoint can be referred to as a primary readout, because the performed assay has only produced 1 assay endpoint. […]
Human liver HepG2 cells are transiently transfected with multiple reporter transcription units (MRTUs) in 6-well plates using FuGene 6 reagent (Roche; 3 ml FuGene/1 mg DNA). […] A major difference between the CIS and TRANS system is that in CIS activities of endogenous TFs are measured, whereas the TRANS assay evaluates changes in activities of exogenous, chimeric NR-Gal4 proteins. […]

Assay [8] deals with human Thyroid hormone Receptor alpha (TRa), THRA (gene 7067) (UniProt P10827). In words: ATG_hTRa_XSP2: Attagene TRANS-FACTORIAL Multi-Species (XSP2) HepG2 Assay for human Thyroid hormone Receptor alpha (TRa) (AID 2283838). In short, it runs like this:
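HepG2 cells were transiently transfected with GAL4-UAS reporter units for chimeric human TRa-Gal4 and dosed for 24 hours, with 3 nM 6-alpha-fluorotestosterone and 1.5 nM norgestrel present. Reporter mRNA was quantified by RT-PCR, FAM labelling and capillary electrophoresis, with gain of signal fitted versus DMSO.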

Assay [9] has as its target frog Thyroid hormone Receptor alpha (TRa), thra-a (gene 397942) (UniProt P15204). In words: ATG_frTRa_XSP2: Attagene TRANS-FACTORIAL Multi-Species (XSP2) HepG2 Assay for frog Thyroid hormone Receptor alpha (TRa) (AID 2283839). The gist of the method: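 Chimeric frog TRα-GAL4 activity in human liver cells measures reporter transcript induction 24 h post-dose. Detection uses RT-PCR, HpaI-digested labelled products and fluorescence capillary electrophoresis; DMSO serves as negative control.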

Assay [10] deals with zebrafish Peroxisome Proliferator-activated Receptor gamma (PPARg), gene 557037. In words: ATG_zfPPARg_XSP2: Attagene TRANS-FACTORIAL Multi-Species (XSP2) HepG2 Assay for zebrafish Peroxisome Proliferator-activated Receptor gamma (PPARg) (AID 2283833).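 Further: actives increase reporter signal over DMSO so AC50 reflects activation.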 The gist of the method: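 HepG2, transient MRTU transfection, 24 h compound; zfPPARg-GAL4 reporter mRNA by RT-PCR + capillary electrophoresis; gain-of-signal vs DMSO.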

As a reminder, the AC50 is the concentration at which the activity in the assay is half-maximal.

The structures appear in SMILES notation. Where “and” joins values, the source holds several entries; their conditions need not be identical. Equal entries are not always repeated. Results filed as inconclusive are left out. Calls of active or inactive are those of the source. How the source made its calls, unless noted: active means hit-call score of the fitted dose curve at least 0.9, where 1 is the maximum; inconclusive means response in the unintended direction; inactive means score below 0.9.

Nuclear receptor subfamily 1 group I member 2 (Mus musculus), sequence (O54915 whole entry, looked up): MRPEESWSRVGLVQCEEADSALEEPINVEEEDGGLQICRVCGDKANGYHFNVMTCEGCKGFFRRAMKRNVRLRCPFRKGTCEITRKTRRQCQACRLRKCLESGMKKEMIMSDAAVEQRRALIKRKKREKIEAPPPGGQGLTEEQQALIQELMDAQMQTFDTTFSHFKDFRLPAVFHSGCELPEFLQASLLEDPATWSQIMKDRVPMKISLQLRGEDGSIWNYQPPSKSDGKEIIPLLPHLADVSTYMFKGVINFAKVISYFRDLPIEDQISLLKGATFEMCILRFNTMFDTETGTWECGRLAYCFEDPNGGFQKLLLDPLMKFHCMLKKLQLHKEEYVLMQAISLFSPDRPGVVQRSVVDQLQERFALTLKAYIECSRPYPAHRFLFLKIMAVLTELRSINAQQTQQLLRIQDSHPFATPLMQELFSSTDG
zebrafish Thyroid Hormone Receptor beta (TRb), thrb (gene 30607), sequence (Q9PVE4 whole entry, looked up, the tested form may be a part): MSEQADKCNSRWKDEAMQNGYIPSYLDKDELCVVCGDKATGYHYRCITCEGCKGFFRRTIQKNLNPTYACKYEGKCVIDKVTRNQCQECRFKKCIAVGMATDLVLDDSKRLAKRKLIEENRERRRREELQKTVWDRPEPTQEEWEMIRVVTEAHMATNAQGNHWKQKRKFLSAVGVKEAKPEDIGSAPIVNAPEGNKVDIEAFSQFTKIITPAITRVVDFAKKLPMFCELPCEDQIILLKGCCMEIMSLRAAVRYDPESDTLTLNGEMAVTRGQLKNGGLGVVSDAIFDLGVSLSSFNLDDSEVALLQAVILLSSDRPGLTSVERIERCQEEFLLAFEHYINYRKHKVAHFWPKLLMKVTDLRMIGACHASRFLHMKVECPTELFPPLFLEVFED
frog Thyroid hormone Receptor alpha (TRa), thra-a (gene 397942), sequence (P15204 whole entry, looked up, the tested form may be a part): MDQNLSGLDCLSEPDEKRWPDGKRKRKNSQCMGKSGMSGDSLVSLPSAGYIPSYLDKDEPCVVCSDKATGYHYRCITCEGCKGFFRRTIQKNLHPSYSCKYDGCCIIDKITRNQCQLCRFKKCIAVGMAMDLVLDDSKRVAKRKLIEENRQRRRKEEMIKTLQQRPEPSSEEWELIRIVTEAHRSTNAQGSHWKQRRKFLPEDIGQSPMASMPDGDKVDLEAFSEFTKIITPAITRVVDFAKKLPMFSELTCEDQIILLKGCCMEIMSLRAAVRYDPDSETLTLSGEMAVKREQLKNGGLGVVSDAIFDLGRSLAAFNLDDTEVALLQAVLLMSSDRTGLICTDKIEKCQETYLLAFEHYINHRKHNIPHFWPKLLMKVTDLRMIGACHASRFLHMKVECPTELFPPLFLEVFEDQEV
zebrafish Thyroid Hormone Receptor alpha (TRa), thraa (gene 30670), sequence (Q98867 whole entry, looked up, the tested form may be a part): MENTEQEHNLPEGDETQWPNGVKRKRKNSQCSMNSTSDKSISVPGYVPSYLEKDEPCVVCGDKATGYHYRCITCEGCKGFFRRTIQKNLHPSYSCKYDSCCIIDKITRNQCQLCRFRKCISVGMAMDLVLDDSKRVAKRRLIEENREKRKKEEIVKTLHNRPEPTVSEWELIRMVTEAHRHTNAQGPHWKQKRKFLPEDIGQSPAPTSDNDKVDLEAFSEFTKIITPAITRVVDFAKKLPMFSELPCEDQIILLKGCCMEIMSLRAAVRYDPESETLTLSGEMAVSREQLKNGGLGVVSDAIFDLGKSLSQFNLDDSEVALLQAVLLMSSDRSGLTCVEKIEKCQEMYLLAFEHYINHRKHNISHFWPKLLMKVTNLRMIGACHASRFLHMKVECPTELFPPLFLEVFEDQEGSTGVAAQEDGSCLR
mouse Peroxisome Proliferator-activated Receptor gamma (PPARg), Pparg (gene 19016), sequence (P37238 whole entry, looked up, the tested form may be a part): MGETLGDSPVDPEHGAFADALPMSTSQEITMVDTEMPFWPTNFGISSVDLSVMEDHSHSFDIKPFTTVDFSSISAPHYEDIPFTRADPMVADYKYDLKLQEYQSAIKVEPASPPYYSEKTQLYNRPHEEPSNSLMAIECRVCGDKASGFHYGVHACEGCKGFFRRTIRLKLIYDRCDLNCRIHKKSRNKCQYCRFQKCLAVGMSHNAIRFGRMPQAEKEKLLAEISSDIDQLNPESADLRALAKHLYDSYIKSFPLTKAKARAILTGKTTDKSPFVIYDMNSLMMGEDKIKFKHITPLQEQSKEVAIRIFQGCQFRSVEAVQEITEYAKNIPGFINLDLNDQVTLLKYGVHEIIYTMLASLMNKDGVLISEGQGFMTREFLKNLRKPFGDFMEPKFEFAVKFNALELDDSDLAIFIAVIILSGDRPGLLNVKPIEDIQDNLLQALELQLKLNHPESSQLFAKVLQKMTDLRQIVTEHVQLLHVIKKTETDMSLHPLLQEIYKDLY
human Thyroid hormone Receptor alpha (TRa), THRA (gene 7067), sequence (P10827 whole entry, looked up, the tested form may be a part): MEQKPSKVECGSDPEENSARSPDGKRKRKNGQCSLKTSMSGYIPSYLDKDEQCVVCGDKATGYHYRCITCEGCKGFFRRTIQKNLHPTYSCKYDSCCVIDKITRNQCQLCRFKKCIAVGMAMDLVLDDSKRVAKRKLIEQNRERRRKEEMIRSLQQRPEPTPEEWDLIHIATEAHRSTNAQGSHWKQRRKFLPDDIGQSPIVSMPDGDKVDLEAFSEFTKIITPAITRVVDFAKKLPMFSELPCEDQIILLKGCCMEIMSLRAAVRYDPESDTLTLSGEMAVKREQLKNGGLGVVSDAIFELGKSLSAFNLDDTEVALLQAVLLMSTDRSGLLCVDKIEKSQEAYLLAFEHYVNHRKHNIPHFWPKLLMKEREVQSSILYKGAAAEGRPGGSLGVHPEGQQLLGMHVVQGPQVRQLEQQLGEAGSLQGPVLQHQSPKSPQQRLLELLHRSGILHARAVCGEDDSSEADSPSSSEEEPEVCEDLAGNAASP

Consider `Oc1ccc2c(c1)-c1ccccc1C2`, for which the half-maximal activity concentration (AC50) is 43.9 µM (active) and 49.3 µM (active) in [1]; 17.1 µM (active) and 44.2 µM (active) in assay [2]. Besides, the compound was called inactive in [3], in assay [4], in assay [5], in assay [6], in [7] and in assay [8]. For the same compound, the outcome in assay [9] was inactive.
On to `O=P(OC(CCl)CCl)(OC(CCl)CCl)OC(CCl)CCl`, for which the AC50 is 26.2 µM (active) in [1] and 703 nM (active) in assay [2]. The compound was classed as inactive in assay [3], in [10], in assay [4], in assay [5], in assay [6] and in assay [9].
For the compound `Clc1nc(Cl)c(Cl)c(Cl)c1Cl`, the concentration at half-maximal activity (AC50) in assay [1] is 1.48 µM (active) and 2.05 µM (active). Moreover, the result in [2], in assay [3], in [10], in assay [6], in assay [7] and in [9] was inactive.

The values are drawn from PubChem BioAssay (EPA / NIEHS).
